# Assay outcomes from PubChem BioAssay.
# The list is not random: actives were taken first. Their share in the collection is about 2.2%.
# aSyn UTR inh: MLPCN primary screen, SNCA 5' untranslated region; 300,000 compounds, 0.82% hits; alpha-synuclein 5'UTR reporter, inhibitor activity; AID 1813; inhibition, % (tested at 7.5 µM); in the data active = inhibition above about 60%;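 note: H4 neuroglioblastoma cells stably carrying SNCA 5'UTR luciferase fusion; 0% = DMSO wells and 100% = positive control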
# IEC-6 tox: kills IEC-6 intestinal cells in KLF5 counter-screen | IEC-6 cytotoxicity, luminescence viability | inhibition, % at 5 µM | 290,000 compounds, 0.78% hits; in the data active = inhibition above about 22%;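 note: 0% = plate median of test compound wells and 100% = cytotoxic reference compound wells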
# Ba/F3 V617F tox: lowers viability of Ba/F3 cells expressing EpoR and JAK2V617F; ATP luminescence; inhibition, % at 5.6 µM; 220,000 compounds, 1.1% hits; AID 1446;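 active = inhibition above the campaign mean plus 3 SD over all tested compounds, cut at about 24% in these data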;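 note: cytokine-independent growth of Ba/F3 cells driven by EpoR plus mutant JAK2; 0% = DMSO-treated cells and 100% = JAK inhibitor I control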
# BaF3 tox: reduces parental Ba/F3 cell viability, JAK2V617F counter-screen; CellTiter-Glo ATP luminescence; inhibition, % at 5.6 µM; 220,000 compounds, 1.1% hits;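 active = inhibition above a per-campaign cutoff, the mean inhibition of all tested compounds plus 3 SD, cut at about 27% in these data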;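 note: 0% = DMSO wells and 100% = JAK Inhibitor I control wells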
# KLF5 inhibitor: inhibitors of KLF5 expression; 290,000 compounds, 0.23% hits; inhibition, % at 5 µM; DLD-1 KLF5 promoter-luciferase reporter, luminescence;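 active = inhibition above a per-plate limit of that plate's mean compound inhibition plus 3 SD, cut at about 60% in these data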;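 note: 0% = DMSO wells and 100% = LY294002 at 200 µM; higher means less KLF5 promoter-driven luciferase light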
# APP 5UTR inh: APP translation inhibition. SH-SY5Y APP 5'UTR-luciferase reporter, luminescence. inhibition, % at 2 µM. 190,000 compounds, 0.82% hits;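 active = inhibition above a set limit, derived from the sample mean plus 3 SD, cut at about 45% in these data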
# Starred values were filed as active, the others as inactive; nt = not tested or not shown.
SMILES,aSyn UTR inh,IEC-6 tox,Ba/F3 V617F tox,BaF3 tox,KLF5 inhibitor,APP 5UTR inh
COc1ccc(C(=O)CCc2ccccc2)cc1,-111,-7,nt,nt,-122,nt
CSc1ccc(COC(=O)c2cc([N+](=O)[O-])ccc2N2CCOCC2)cc1,67*,nt,nt,nt,nt,nt
CCc1noc(C)c1C(=O)N(CC)c1nc2c(C)cccc2s1,7,nt,nt,nt,nt,nt
C(#Cc1ccccc1)C[N+]1(CC#Cc2ccccc2)CCCCC1,28,-1,87*,69*,12,2
CCOCCCn1c(=S)[nH]c2cc(C(=O)N3CCN(c4ccccc4)CC3)ccc2c1=O,-2,-5,nt,nt,8,nt
CCC(=O)NC1CCN(C(=S)NC)CC1,-1,-12,-6,62*,1,6
CCCCCCCCCCCCCCCCn1cc[n+](CC(C)=O)c1,nt,2,68*,75*,2,20
CC1(C)N=C(N)N=C(N)N1c1cccc(CN)c1,-1,2,61*,58*,-30,nt
CCOC(=O)C1=C(Cc2ccc(OC)cc2)C(=O)c2ccccc2C1=O,nt,2,1,0,15,72*
CCC(C)[C@H](NC(=O)[C@@H]1Cc2c([nH]c3ccccc23)C2c3ccccc3C(=O)N21)C(=O)N1CCC[C@@H]1C(=O)O (stereo not given in full),-5,6,nt,nt,-14,nt
CC(C(=O)Nc1cccc(S(=O)(=O)N2CCOCC2)c1)N1CCN(C/C=C/c2ccccc2)CC1 (stereo not given),24,-7,28*,30*,-15,-2
COc1ccc(-c2c[n+]3c(n2-c2ccccc2)SCC3)cc1OC,16,3,46*,77*,6,-31
O=C(NCC1CCCO1)c1ccc2c(=O)n(Cc3cccc(Br)c3)c(=S)[nH]c2c1 (stereo not given),7,-1,-2,2,-63,-14
Cc1ccc2nc(Cl)c(-c3ccccc3)cc2c1,74*,nt,nt,nt,nt,nt
CCOC(=O)CS(=O)(=O)c1nc(-c2ccc(F)cc2)cc(C(F)(F)F)n1,-33,1,-3,4,-2,61*
Cc1ccc(C2=Nc3cccnc3C(c3ccccc3)=NN2)cc1,-14,1,1,6,-5,-113
Cn1c(N2CCOCC2)c(/C=N/OC(=O)c2ccc(F)cc2)c2ccccc21,73*,-1,3,1,-32,40
CC(C)c1ccccc1NC(=O)COC(=O)c1cc([N+](=O)[O-])ccc1N1CCOCC1,-1,nt,nt,nt,nt,nt
COc1ccc(C(=O)c2cc([N+](=O)[O-])ccc2N2CCCC2)cc1,7,-4,5,13,-5,61*
COc1cc2c(cc1OC)C(c1ccc3c(c1)OCO3)C1=C(CC(C)(C)CC1=O)N2 (stereo not given),-25,-3,3,4,-28,3
CC(=O)Nc1ccc(S(=O)(=O)n2cnc3cc(C)c(C)cc32)cc1,-1,1,5,29*,-16,6
COc1ccc(CCN(CC(=O)NC(C)(C)C)C(=O)Cn2nnc(-c3ccc(C)o3)n2)cc1OC,6,-2,1,3,-10,3
CC(C)c1nnc(NC(=O)CC(C)c2ccccc2)s1 (stereo not given),-56,-1,nt,nt,-48,nt
CC(CNC(=O)CCn1ccc2cc(S(=O)(=O)N3CCCC3)ccc21)c1ccccc1 (stereo not given),-1,-6,nt,nt,-25,nt
O=C(NC(=Nc1ccccc1)N1CCOCC1)Nc1ccccc1,-36,0,1,96*,-12,-17
SMILES,aSyn UTR inh,IEC-6 tox,Ba/F3 V617F tox,BaF3 tox,KLF5 inhibitor,APP 5UTR inh
Cc1nc2ccccc2c(=O)n1/N=C/c1cccs1,-79,0,0,-3,-77,53*
O=C(Nc1ccc(N2CCOCC2)c(Cl)c1)c1ccc([N+](=O)[O-])o1,-56,-4,1,-5,-18,95*
C=CCSc1nc2sc(C)c(C)c2c(=O)n1CC=C,-19,-3,-5,0,-9,11
CC(C)Cn1c(C(C)C)nc([N+](=O)[O-])c1S(=O)(=O)c1ccc(F)cc1,-36,0,13,6,-12,-15
COc1cccc(NC(=O)c2nc(SC)ncc2Cl)c1,-20,10,nt,nt,-12,nt
CCCCC[C@H]1CN(Cc2ccccc2)C(=O)[C@@H]1CC(=O)NCc1ccc(OC)cc1,0,-13,nt,nt,11,nt
O=C(COc1ccc2c(c1)oc(=O)c1ccccc12)NCCN1CCOCC1,4,-3,nt,nt,-6,nt
CC(c1ccco1)N(C(=O)c1ccccc1NS(=O)(=O)c1ccc(Cl)c([N+](=O)[O-])c1)c1ccccn1 (stereo not given),-17,-7,-4,7,-70,3
CCCCCc1ccc(-c2ccc(/C=C/C(=O)O)cc2)nc1,79*,9,5,7,12,21
Cc1ccccc1NC(=S)N=Nc1c(O)n(C)c2ccc(S(=O)(=O)N3CCOCC3)cc12,78*,4,2,8,-10,18
COc1ccc(/C=C2\N=C(c3ccccc3)N(c3ccc(C(=O)O)cc3)C2=O)cc1OC,15,1,-1,-7,-9,nt
Cc1noc(C)c1S(=O)(=O)N1CCC(C(=O)NCCN2CCC(C)CC2)CC1,-7,1,2,7,-18,61*
Cc1nnc(-c2ccccc2)c(=O)n1/N=C/c1c(O)ccc2ccccc12,83*,-2,2,6,30,61*
O=C(N[C@@H](Cc1ccccc1)C(=O)NC1CC1)c1ccc(Cl)cc1,-4,-2,nt,nt,-44,nt
COc1ccccc1-c1c(-c2ccc(O)cc2O)n[nH]c1C(F)(F)F,-24,8,48*,45*,-20,nt
CCN(CC)CCCNc1oc(/C=C/c2ccccc2)nc1C#N,-64,3,-4,3,-29,nt
COCCCNC(=S)N/N=C/c1ccc(O)cc1O,-7,-3,-4,0,-12,nt
Cc1cc(C)c(S(=O)(=O)Nc2cc(SCC(=O)O)c(O)c3ccccc23)cc1C,67*,8,1,11,-23,6
CCc1nc(SCC#N)c(C#N)cc1C,69*,2,0,4,-18,1
O=C(O)CC1(CC(=O)NCc2csc(-c3cccs3)n2)CCCCC1,-6,16,16,-7,0,nt
O=C(CCl)Nc1ccc(-c2ccccc2)cc1,-20,-5,19,3,-31,23
Cn1cc(C(=O)c2ccc(Cl)cc2)cc1-c1nc2ccccc2n1C,11,2,-2,47*,-11,nt
Cc1onc(-c2ccccc2)c1C(=O)N1CCC(CO)(Cc2ccccc2)CC1,1,0,nt,nt,-19,nt
CCCCOCCCNc1ncnc2c1[nH]c1ccccc12,-53,14,64*,61*,-28,5
O=C1CN(C(=O)/C=C/c2ccc(Br)cc2)CCN1,6,-2,nt,nt,-21,nt
CC1=Nc2cc(C(=O)NCCCN3CCOCC3)ccc2Sc2c(C)ccc(C)c21,41,18,nt,nt,-8,nt
c1ccc(C2=NNC(c3ccccn3)=NN2)nc1,-118,6,nt,nt,-114,nt
O=C(c1ccc2c(c1)OCO2)N1CCC2(CC1)Oc1ccc(F)cc1C(=O)C21CC(c2ccccc2)=NO1 (stereo not given),30,nt,nt,nt,nt,nt
CCN(CC)c1ccc(NC(=O)CCCCC(=O)Nc2ccc(N(CC)CC)cc2)cc1,63*,nt,nt,nt,nt,nt
